Measured values published in PubChem BioAssay (NCATS).
Inconclusive results are not listed. Unmarked numbers belong to inactive results. Activity calls are given as the source filed them. The call rests on the fitted dose curve; in most records, active means well fitted cell-killing curve with a large enough effect; inconclusive means small, poorly fitted or top-dose-only effect, or effect the other way; inactive means flat fitted curve, though single readings scatter. Where a SMILES comes first, the peptide text is derived from it. [ ]: non-standard residue; d: D form. ξ: configuration not given here. ξPhe(βξ-Me) = CC(c1ccccc1)C(N)C(=O)O; GABA = NCCCC(=O)O

tested on: Es-2; assay: Primary qHTS to identify gynecologic anti-cancer compounds using libraries of approved drugs and bioactive compounds (AID 1345084); settings: Gynecologic cancer cell panel viability, ATPlite luminescence, 48 h; series mostly up to 57.5 µM; activity change, negative = cytotoxicity: at the top concentration; further: nearly all actives have a fitted effect of over 55% in size
How it was run: (§1)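 Measured: luminescence after ATPlite addition (15 min, RT). Exposure: 48 h, 37 C, 5% CO2.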
On the % scale 0 is the no-effect control and ±100 the full control effect.

Point of comparison: `C=C[C@](C)(CC/C=C(\C)C(=O)O)O[C@@H]1OC[C@H](O)[C@H](O)[C@H]1O`, “activity change, negative = cytotoxicity” value 1.41% [at 38.5 µM]. Against it:
- CC(=O)N1c2ccccc2C2(O)CC3C(=O)NC(CC(C)C)C(=O)N3C12 (stereo not given) — lower, 0.178% [at 38.5 µM]
- O=C1[C@H](O[C@@H]2O[C@H](CO)[C@@H](O)[C@H](O)[C@H]2O)Oc2ccccc2N1O — higher, 4.82% [at 38.5 µM]

Point of comparison: `CCCCS(=O)(=O)Nc1ncnc(OCCOc2ncc(Br)cn2)c1-c1ccc(Br)cc1`, “activity change, negative = cytotoxicity” value 1.17%. Against it:
- Oc1ccc([C@H]2COc3cc(O)ccc3C2)cc1 — higher, 7.31%
- Cc1nnc(C(C)C)n1C1CC2CCC(C1)N2CCC(NC(=O)C1CCC(F)(F)CC1)c1ccccc1 (stereo not given) — higher, 2.94%
- CC1(C)CCC[C@@]2(C)[C@H]1[C@H](O)C=C1COC(=O)[C@@]12O — lower, 0.0149%
- CCCCN(CCCC)C(=O)CN1C[C@H](c2ccc3c(c2)OCO3)[C@@H](C(=O)O)[C@@H]1c1ccc(OC)cc1 — higher, 9.24%
- O=C(O)Cc1nn(Cc2nc3cc(C(F)(F)F)ccc3s2)c(=O)c2nccnc12 — lower, -7.82%

Point of comparison: `CC(CO[C@@H]1O[C@H](COC(=O)/C=C/c2ccc(O)c(O)c2)[C@@H](O)[C@H](O)[C@H]1O)C1(O)COC(=O)C1` (stereo not given in full), “activity change, negative = cytotoxicity” value 7.05% [at 25.3 µM]. Against it:
- C[C@@H]1O[C@@H](OC[C@H]2O[C@@H](OCCc3ccccc3)[C@H](O)[C@@H](O)[C@@H]2O)[C@H](O)[C@H](O)[C@H]1O — lower, -4.18% [at 25.3 µM]
- COC(=O)[C@H](OC(C)=O)[C@H]1C(C)(C)C(=O)[C@H]2CC3=C4CC(=O)O[C@@H](c5ccoc5)[C@]4(C)CCC3[C@@]1(C)C2=O (stereo not given in full) — lower, 4.37% [at 25.3 µM]
- COC(=O)C1=CO[C@@H](O[C@@H]2O[C@H](CO)[C@@H](O)[C@H](O)[C@H]2O)[C@@H]2[C@@H](C(=O)OC)[C@@H](O)C(O)[C@H]12 (stereo not given in full) — lower, 0.896% [at 25.3 µM]

For `CCN[C@@H]1C[C@H](N)[C@@H](O[C@H]2OC(CN)=CC[C@H]2N)[C@H](O)[C@H]1O[C@H]1OC[C@](C)(O)[C@H](NC)[C@H]1O`, the Potency was “inactive”.

tested on: HeLa; assay: as above; settings: Gynecologic cancer cell panel viability, ATPlite luminescence, 48 h; series mostly up to 57.5 µM; activity change, negative = cytotoxicity: at the top concentration
How it was run: as §1

Point of comparison: `COC1CC(=O)C23C(=O)NC(CC(C)C)C2C(C)C(C)=CC3/C=C(\C)CCC1O` (stereo not given), “activity change, negative = cytotoxicity” value -2.22% [at 25.3 µM]. Against it:
- CC(C)C(=O)O[C@@H]1[C@@H](O)[C@@H](O[C@H]2O[C@H](CO)[C@@H](O)[C@H](O)[C@H]2O)O[C@H](CO)[C@H]1O — lower, -7.35% [at 25.3 µM]
- CC1(C)CC[C@]2(C(=O)O)CC[C@]3(C)C(=CCC4[C@@]5(C)CCC(O[C@@H]6OC[C@H](O)[C@H](O)[C@H]6O[C@@H]6O[C@H](CO)[C@@H](O)[C@H](O)[C@H]6O)[C@@](C)(CO)C5CC[C@]43C)[C@@H]2C1 (stereo not given in full) — higher, 8.87% [at 25.3 µM]
- C=C1CCC2C(C)(C)C(O)CCC2(C)C1CCC(C)CCOC(=O)CCC(=O)O (stereo not given) — higher, -1.1% [at 25.3 µM]
- CC1CCC2(C(=O)OC3OC(CO)C(O)C(O)C3O)CCC3(C(=O)O)C(=CCC4C5(C)CCC(OC6OC(C)C(O)C(O)C6O)C(C)(C)C5CCC43C)C2C1C (stereo not given) — higher, 2.44% [at 25.3 µM]
- COc1cc(C)c(C(=O)O[C@H]2[C@@H](O)[C@H](n3ccc(=O)[nH]c3=O)O[C@@H]2CO)c(OC)c1 — lower, -7.17% [at 25.3 µM]
- CC(C)CC1NC(=O)C(C(C)c2ccccc2)NC(=O)C(C(C)C)NC(=O)C(C)NC(=O)CCCNC(=O)C(Cc2c[nH]c3ccccc23)NC(=O)C(C)NC1=O (stereo not drawn) (cyclo([GABA]AV[ξPhe(βξ-Me)]LAW); configuration not given here) — higher, 19.6% [at 25.3 µM]
- C[C@@H]1O[C@@H](OC[C@H]2O[C@@H](OCC3CCC4CC3C4(C)C)[C@H](O)[C@@H](O)[C@@H]2O)[C@H](O)[C@H](O)[C@H]1O (stereo not given in full) — higher, 6.18% [at 25.3 µM]
- CC(C)=CCC/C(C)=C/CC/C(C)=C/CC[C@]1(C)CCc2cc(O)cc(C)c2O1 — higher, -1.03% [at 25.3 µM]
- C[C@@H]1O[C@@H](OC[C@H]2O[C@@H](OCCc3ccccc3)[C@H](O)[C@@H](O)[C@@H]2O)[C@H](O)[C@H](O)[C@H]1O — higher, -1.66% [at 25.3 µM]
- CC(CO[C@@H]1O[C@H](COC(=O)/C=C/c2ccc(O)c(O)c2)[C@@H](O)[C@H](O)[C@H]1O)C1(O)COC(=O)C1 (stereo not given in full) — lower, -6.29% [at 25.3 µM]
- COC(=O)[C@H](OC(C)=O)[C@H]1C(C)(C)C(=O)[C@H]2CC3=C4CC(=O)O[C@@H](c5ccoc5)[C@]4(C)CCC3[C@@]1(C)C2=O (stereo not given in full) — higher, 4.68% [at 25.3 µM]
- COC(=O)C1=CO[C@@H](O[C@@H]2O[C@H](CO)[C@@H](O)[C@H](O)[C@H]2O)[C@@H]2[C@@H](C(=O)OC)[C@@H](O)C(O)[C@H]12 (stereo not given in full) — higher, 0.755% [at 25.3 µM]

Point of comparison: `Cc1nnc(C(C)C)n1C1CC2CCC(C1)N2CCC(NC(=O)C1CCC(F)(F)CC1)c1ccccc1` (stereo not given), “activity change, negative = cytotoxicity” value 6.56%. Against it:
- C=C(C(=O)O)[C@@H]1CC=C2CCC[C@H](C)[C@@]2(C)C1 — lower, -20.5%
- CNc1nc(Nc2cnn([C@H]3CCN(C4COC4)C[C@@H]3F)c2Cl)ncc1C(F)(F)F — lower, 6.06%
- CCCCNC(=O)[C@@H]1Cc2ccccc2N1C(=O)[C@@H](N)CC — lower, 6.1%
- Cc1coc2c1CC1OC1(C)CCC1OC1(C)C2 (stereo not given) — lower, 3.31%
- CCOC(=O)[C@H]1O[C@@H]1C(=O)N[C@@H](CC(C)C)C(=O)NCCC(C)C — higher, 10.2%
- CC(C)Nc1cc(-c2c[nH]c(C(=O)N[C@H](CO)c3cccc(Cl)c3)c2)c(Cl)cn1 — lower, -2.64%
- O=C(O)C[C@@H](NC(=O)c1cc(-c2ccc(-c3ccncc3)cc2)cs1)c1ccccc1 — lower, -23.6%
- OC[C@H]1O[C@@H](n2cnc3c2NC=NC[C@H]3O)C[C@@H]1O — lower, -0.885%
- Nc1ccn([C@@H]2C(F)=C(CO)[C@@H](O)[C@H]2O)c(=O)n1 — lower, -20%
- CCCCS(=O)(=O)Nc1ncnc(OCCOc2ncc(Br)cn2)c1-c1ccc(Br)cc1 — lower, 2.37%
- CC1(C)CCC[C@@]2(C)[C@H]1[C@H](O)C=C1COC(=O)[C@@]12O — lower, -1.45%
- CCCCN(CCCC)C(=O)CN1C[C@H](c2ccc3c(c2)OCO3)[C@@H](C(=O)O)[C@@H]1c1ccc(OC)cc1 — lower, -4.51%
- O=C(O)Cc1nn(Cc2nc3cc(C(F)(F)F)ccc3s2)c(=O)c2nccnc12 — lower, 3.85%

Point of comparison: `COc1cc(N2CCC(O)CC2)ccc1Nc1cc(Nc2ccccc2S(=O)(=O)C(C)C)c2cc[nH]c2n1`, “activity change, negative = cytotoxicity” value -21.4% [at 38.5 µM]. Against it:
- COC(=O)C1C(CC(C)=O)C=CC(O)C12Oc1cc(C)cc(O)c1C2=O (stereo not given) — higher, 7.66% [at 38.5 µM]
- CC(=O)N1c2ccccc2C2(O)CC3C(=O)NC(CC(C)C)C(=O)N3C12 (stereo not given) — higher, 7.61% [at 38.5 µM]
- O=C1[C@H](O[C@@H]2O[C@H](CO)[C@@H](O)[C@H](O)[C@H]2O)Oc2ccccc2N1O — higher, 4.38% [at 38.5 µM]
- C=C[C@](C)(CC/C=C(\C)C(=O)O)O[C@@H]1OC[C@H](O)[C@H](O)[C@H]1O — higher, 6.36% [at 38.5 µM]

Point of comparison: `CC1(C)C[C@H]2C3=CCC4[C@@]5(C)CC[C@H](O[C@H]6O[C@H](C(=O)O)[C@@H](O)[C@H](O)[C@H]6O[C@H]6O[C@H](CO)[C@@H](O)[C@H](O)[C@H]6O[C@@H]6O[C@H](CO)[C@@H](O)[C@H](O)[C@H]6O)[C@](C)(CO)C5CC[C@@]4(C)[C@]3(C)CC[C@@]2(C)[C@H](O[C@@H]2OC[C@H](O)[C@H](OC3O[C@H](CO)[C@@H](O)[C@H](O)[C@H]3O)[C@H]2O)[C@@H]1O` (stereo not given in full), activity change, negative = cytotoxicity 2.32% [at 6.55 µM]. Against it:
- C[C@@H]1O[C@@H](O[C@H]2[C@H](OC(=O)[C@]34CCC(C)(C)C[C@H]3C3=CCC5[C@@]6(C)C[C@H](O)[C@H](O[C@@H]7O[C@H](CO[C@@H]8OC[C@H](O)[C@H](O)[C@H]8O)[C@@H](O)[C@H](O)[C@H]7O)C(C)(C)C6CC[C@@]5(C)[C@]3(C)C[C@H]4O)OC[C@@H](O)[C@@H]2O)[C@H](O)[C@H](O[C@@H]2OC[C@](O)(CO)[C@H]2O)[C@H]1O[C@@H]1OC[C@H](O)[C@H](O[C@@H]2OC[C@@H](O)[C@H](O)[C@H]2O)[C@H]1O (stereo not given in full) — higher, 19.1% [at 6.55 µM]
- C[C@@H]1O[C@@H](O[C@H]2[C@H](OC(=O)[C@]34CCC(C)(C)C[C@H]3C3=CCC5[C@@]6(C)C[C@H](O)[C@H](O[C@@H]7O[C@H](CO)[C@@H](O[C@@H]8O[C@H](CO)[C@@H](O)[C@H](O)[C@H]8O)[C@H](O)[C@H]7O)[C@@](C)(CO)C6[C@H](O)C[C@@]5(C)[C@]3(C)C[C@H]4O)OC[C@H](O)[C@@H]2O)[C@H](O)[C@H](O)[C@H]1O[C@@H]1OC[C@@H](O)[C@H](O[C@@H]2OC[C@](O)(CO)[C@H]2O)[C@H]1O (stereo not given in full) — higher, 5.03% [at 6.55 µM]

With `CCN[C@@H]1C[C@H](N)[C@@H](O[C@H]2OC(CN)=CC[C@H]2N)[C@H](O)[C@H]1O[C@H]1OC[C@](C)(O)[C@H](NC)[C@H]1O` the Potency was “inactive”.
